In all, about 420,000 compounds went through this assay and about 64,000 (15%) were called active. Not shown: some 27% with an inconclusive outcome. These entries were drawn from the full list. Values without a mark were called inactive. Calls come from the whole dose curve; as a rule, active = well fitted inhibition curve with a large enough effect; inconclusive = small, poorly fitted or top-dose-only effect; inactive = flat fitted curve, though single readings scatter.
test: qHTS for Inhibitors of human tyrosyl-DNA phosphodiesterase 1 (TDP1): qHTS in cells in absence of CPT; conditions: DT40 Tdp1-/- hTDP1 cells, no CPT, ATP luminescence, 48 h; activity change, negative = growth inhibition: at 46.2 µM (top of the series); note: nearly all actives have a fitted effect of over 55% in size
Summary of the method: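 Growth kinetics read by CellTiter-Glo luminescence after ≥48 hr at 37 °C. Cells: DT40 Tdp1-/- stably carrying human TDP1, 400 per well, compound exposure in the absence of CPT (DMSO vehicle).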
% is set by controls: 0 for no effect and ±100 for the full control effect; potency is the fitted concentration of half-maximal effect.

Row | SMILES | activity change, negative = growth inhibition [%] | Potency
1 | CC(C)OCCCNC(=S)N1CCC(C(=O)c2ccc3c(c2)OCCO3)CC1 |  | 14.6 µM (active)
2 | Cc1nc2ccccc2c(=O)n1NC(=O)c1ccccc1 | 8.1 | 
3 | Cc1ccc(CNC(=O)C(=O)c2cn(CC(=O)N3CCOCC3)c3ccccc23)cc1 | 13.1 | 
4 | O=C(NCc1ccccc1Cl)C1CCN(S(=O)(=O)N2CCOCC2)CC1 | -4.3 | 
5 | Cc1c(C)n2c(SCC(=O)N3CCCC3)nnc2[nH]c1=O | 0.243 | 
6 | COc1cccc(CN2CCN(Cc3ccc4cccc(F)c4n3)CC2CCO)c1 (configuration not stated) | -27.6 | 
7 | O=c1cc(O)c(-c2cccc(C(F)(F)F)c2)c(Cl)[nH]1 | -13.8 | 
8 | COC(=O)c1ccc(NC(=O)C23CC4CC(C2)CC(n2cnc(Cl)n2)(C4)C3)cc1 |  | 16.4 µM (active)
9 | CC(=O)NNc1cc(=O)c2c(=O)n(C)c(=O)n(C)c2[nH]1 | -2.48 | 
10 | COc1ccc(N(CC(=O)NCCSCc2cccc(Cl)c2)S(C)(=O)=O)cc1 | -10.8 | 
11 | CCOC(=O)C1CCN(S(=O)(=O)c2c(C)noc2C)CC1 | 21.5 | 
12 | Clc1ccccc1CSc1nnc(-c2ccco2)c(-c2ccco2)n1 | -20.7 | 
13 | CCC(=O)N1CCCc2ccccc21 | 3.1 | 
14 | COc1cccc(N2CC(C(=O)NCc3n[nH]c(=O)c4ccccc34)CC2=O)c1 (configuration not stated) | -16.6 | 
15 | O=c1c2c(nc3cc(-c4cccc(Cl)c4)[nH]n13)CCCC2 |  | 20.6 µM (active)
16 | Cc1nc2ccccc2cc1OCc1ccc(F)cc1 |  | 11.6 µM (active)
17 | CCCCN(C)CCC(=O)Nc1ccc(Cl)cc1 | -18 | 
18 | O=C(COc1ccccc1O)NC1CCCC1 | -8.81 | 
19 | C=CC(=O)Nc1ccc(Nc2ccnc(Nc3ccc(N4CCN(C)CC4)cc3)n2)cc1 | -92.1 | 
20 | COCCn1c(SCc2nc3cc(OC)c(OC)cc3c(=O)[nH]2)nnc1-c1ccncc1 | -16.8 | 
21 | COc1cc(S(=O)(=O)N2CCN(C(=O)C3CC3)CC2)ccc1NC(C)=O | 19.7 | 
22 | CNc1nc(-c2ccccc2OC)nc2ccccc12 |  | 7.31 µM (active)
23 | CCc1ccc(-c2nc(SCC(=O)NC3CCCC3)n[nH]2)cc1 |  | 23.1 µM (active)
24 | CC1CCCN(c2cc3c(cc2F)c(=O)c(S(=O)(=O)c2cccc(Cl)c2)cn3Cc2ccccc2)C1 (configuration not stated) | -15 | 
25 | CCOc1ccc(CN2CCN(Cc3ccon3)CC2CCO)cc1 (configuration not stated) | -4.58 | 
26 | O=C(CSc1ccc(-c2ccc(F)cc2)nn1)Nc1ccc2c(c1)OCCO2 | -27.9 | 

Row | SMILES | activity change, negative = growth inhibition [%] | Potency
27 | COc1cc2c(cc1OC)C(C(=O)Nc1cc(C)c(OC)c(C)c1)CC(=O)N2 (configuration not stated) | -8.04 | 
28 | CCOC(=O)C1CCN(C(c2cc3cc(C)cc(C)c3[nH]c2=O)c2nnnn2C2CCCCC2)CC1 (configuration not stated) | -8.63 | 
29 | COc1ccc(CCCNC(=O)C2Cc3c(-c4cccc(C(N)=O)c4)ccnc3O2)cc1 (configuration not stated) |  | 16.4 µM (active)
30 | CCC(=O)N1CCc2cc(S(=O)(=O)NC(C(=O)N3CCc4ccccc4C3)C(C)C)ccc21 (configuration not stated) | -0.707 | 
31 | CC(C)N(C(=O)Cn1cc(S(=O)(=O)CC(=O)N2CCOCC2)c2ccccc21)C(C)C | 15.3 | 
32 | COC(=O)C1=C(C)N=C2SC(C)C(=O)N2C1/C=C/c1ccccc1 (configuration not stated) | -13.3 | 
33 | CC(=O)OC1CCC2(O)CC1(C)CCC1C2CC1(C)C (configuration not stated) | -13.3 | 
34 | COc1ccccc1CNC(=O)CSc1nc(=O)n(Cc2ccncc2)c2c1CCC2 | 5.82 | 
35 | COc1ccc(C(=O)N2CCC[C@@]3(CCN(C(=O)NC(C)C)C3)C2)cc1 | -2.74 | 
36 | O=C(COc1ccc(S(=O)(=O)NCc2ccccc2)cc1)N1CCOCC1 | -18.6 | 
37 | CCOC(=O)c1ccc(NC(=O)c2cc(=O)[nH]c3ccccc23)cc1 | -22.2 | 
38 | O=C(N/N=C/c1ccc([N+](=O)[O-])cc1)C(=O)N1CCCC1 | -23.1 | 
39 | COc1ccc(C2(c3ccc(OC)cc3)NC(=O)N(CC(=O)Nc3cc(C)on3)C2=O)cc1 |  | 16.4 µM (active)
40 | Cc1nn(C)c(C)c1CN(C(=O)CCc1nnc(Cc2c[nH]c3ccccc23)o1)C(C)C |  | 16.4 µM (active)
41 | O=C(NCc1cccs1)C1CCN(S(=O)(=O)c2ccc(Cl)cc2)CC1 |  | inactive
42 | N#Cc1c(-c2ccccc2)cc(-c2ccccc2)nc1SCC(=O)O | 10.7 | 
43 | O=C(CCNC(=O)c1ccc(Br)cc1)NCC(c1ccco1)N1CCCCC1 (configuration not stated) | -18.3 | 
44 | CCCCNC(=O)Cn1nc(C)c(S(=O)(=O)N2CCOCC2)c1C | 4.34 | 
45 | Cc1ccc(S(=O)(=O)N2CCCCC2)cc1NC(=O)CCNC(=O)c1ccccc1Cl | -27.7 | 
46 | O=C(O)CC(Cc1ccccc1)C(=O)Nc1ccc([N+](=O)[O-])cc1 (configuration not stated) | -13.4 | 
47 | COC(=O)[C@H](Cc1ccccc1)NC(=O)N1CC(C)OC(C)C1 (some centres not stated) | 12 | 
48 | CCCCN1C(=O)C(=O)N(CC(=O)Nc2cccc(C(C)=O)c2)C1=O | 12.5 | 
49 | CC1CCN(c2ccc([N+](=O)[O-])c(SCCO)c2)CC1 |  | 23.1 µM (active)
50 | COc1ccc(/C=N/Nc2ccccc2C(=O)O)cc1 | -0.965 | 
51 | COCCn1c(=O)c(-c2cc(F)cc(F)c2)nc2cnc(N3CCNCC3)nc21 |  | 23.1 µM (active)
52 | Cc1occc(=O)c1OCc1ccc(F)cc1 | 5.6 | 
